According to PubChem BioAssay (NCI):
The panel holds about 83,000 compounds, 20% with a hit somewhere; the sample as a whole holds those more often.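 Single-dose data. Exposure time 48 hours. Values below 10 considered active.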 A number with no mark means an inactive call. The source made the active and inactive calls.

These molecules were tested on ACHN renal (assay: NCI-60 one-dose screen, 48 h (100 = growth as untreated, 0 = no growth, -100 = all killed)). Conditions: 10 µM unless noted.
Protocol: Growth inhibition of the ACHN human tumor cell line is measured as a screen for anti-cancer activity. Cells are grown in 96 well plates and exposed to the test compound for 48 hours. Compounds are tested at a single concentration, which is 10^-5 M for most compounds. The reported endpoint is percent growth (GI% or GIPRCNT), where numbers from 0 - 100% represent growth inhibition, and numbers from -100% - 0 represent cell death. For example, a value of 40 represents 60% growth inhibition. A value of 0 means no net growth occurred over the course of the experiment. A value of -40 indicates 40% of cells at the beginning of the experiment died by the end of the experiment. A value of -100 means all cells are dead at the end of the experiment.
NCI-60 Human Tumor Cell Lines Screen was performed using the standard one-dose NCI protocol, which is described in more detail at https://dtp.cancer.gov/discovery_development/nci-60/default.htm.
Compounds with GIPRCNT values below 10 were considered active. Activity score was based on GIPRCNT using the following formula: […]
Score is 0 for GIPRCNT values of 100 or above, 50 for GIPRCNT values of 0, and 100 for GIPRCNT values of -100.
`COc1ccc(OC)c2c1[nH]c(=O)c1c3ccccc3cn21` was tested, and the growth was -84.6% (active).
Work on `CN1CCN(CC(=O)Nc2nc3c(s2)Nc2cc(Cl)c(Cl)cc2NC3=O)CC1` yielded a growth of 105%.
`N#CCCN(CCO)c1ccccc1` gave a growth of 106%.
In the case of `COc1cc(-c2cc(C(=O)Nc3nc4ccccc4s3)nc3cc(-c4ccccc4)nn23)cc(OC)c1OC`, the growth is reported as 101%.
Work on `CC(c1cc(Cl)ccc1O)c1cc(Cl)ccc1O` yielded a growth of 41.4%.
For `Cc1cc(C(=O)O)c(C)cc1C(=O)O`, the growth was 112%.
Work on `O=c1[nH]c(Cl)nc2c1cnn2-c1ccccc1` yielded a growth of 101%.
With `COc1cc2cn3c4ccc(O)cc4nc(N)c3c2cc1OC` the growth was -3.69% (active).
`NS(=O)(=O)c1ccc(NC2=C(Cl)C(=O)c3ccccc3C2=O)cc1` showed a growth of 78.3%.
In the case of `O=C(/C=C/c1ccccc1Cl)c1ccc(O)cc1`, the growth is reported as 78.9%.
`CCC(C)CC(C)C(=O)c1c(O)ccn(OC)c1=O` (stereo not given) gave a growth of 46.1%.
Work on `CC(=O)Oc1c(C)c(OC(C)=O)c2c(c1C(C)=O)OC1CC(=O)C(C(C)=O)=C(O)C21C` (stereo not given) yielded a growth of 97%.
Work on `Nc1nc(SCC2(CCl)COC2)c2[nH]cnc2n1` yielded a growth of 95.7%.
In the case of `c1ccc(-c2nnc(Nc3nnc(-c4ccccc4)s3)s2)cc1`, the growth is reported as 96%.
In the case of `CCS(=O)(=O)OCCCl`, the growth is reported as 99.3%.
Work on `CC(=O)Nc1ccc2c(c1)Cc1c(F)c(F)c(F)c(F)c1-2` yielded a growth of 87.5%.
`CCOC(=O)C1=C(COCCN)NC(C)=C(C(=O)OC)C1c1ccccc1Cl` (stereo not given) was tested, and the growth was 43.8%.
With `Oc1[nH]c2ccccc2c1/C=c1/ccc2c(c1)N=C(c1cc(F)cc(F)c1)N=2` the growth was 50.9%.
`Nc1ccc2c3c(cccc13)-c1ccccc1-2` was tested, and the growth was 95.2%.
With `COc1cc(/C=C/C(=O)c2ccc(F)cc2)ccc1OCCCCCOc1cc2c(cc1OC)C(=O)N1CCCC1C=N2` (stereo not given) the growth was -9.07% (active).
With `COc1ccc2c(c1)C(=O)/C(=C/c1cccc(OCC(=O)c3ccccc3)c1)CC2` the growth was 94.4%.
Molecule `Cc1nn(-c2ccc(Cl)cc2)c2nc3c(nc12)c(=O)oc1ccccc13` has a growth of 99.8%.
With `O=C1Nc2ccc(F)cc2/C1=C/c1nc(-c2ccc(F)cc2)n2ccccc12` the growth was 94%.
With `O=C(Nc1ccc(Nc2ccncc2)cc1)c1ccc(Nc2ccnc3ccc([N+](=O)[O-])cc23)cc1[N+](=O)[O-]` the growth was 65.9%.
`C[C@@H]1CC[C@H]2[C@@H](C)C(O)O[C@@H]3O[C@]4(C)CC[C@@H]1[C@]32OO4` (stereo not given in full) was tested, and the growth was 22.1%.
For `O=C1NCN(CCO)CN1`, the growth was 104%.
For `COc1ccc(/C=C2\COc3ccc(O)c(O)c3C2=O)cc1OC`, the growth was -56.3% (active).
Work on `O=c1ccn(C2OC(CO)C(O)C2F)c(=O)[nH]1` (stereo not given) yielded a growth of 107%.
For `COc1ccc(C2=NN(C(C)=O)C(c3cc(OC)c(OC)c(OC)c3)C2)cc1` (stereo not given), the growth was 104%.
`OCCOc1c(Cl)cc(Cl)cc1Cl` gave a growth of 99.3%.
In the case of `O=c1ccn(C2CCCO2)c(=O)[nH]1` (stereo not given), the growth is reported as 98.7%.
In the case of `CCN(CC)CCOc1ccccc1-n1c(C)ccc1-c1ccccc1`, the growth is reported as 105%.
`c1ccc(-n2nnnc2-c2cccc3ccccc23)cc1` was tested, and the growth was 52.9%.
In the case of `OCc1nnn(-c2ccccc2)c1CO`, the growth is reported as 107%.
`O=C1OCCCCCCCCCC#Cc2ccccc21` was tested, and the growth was 145%.
For `COC(=O)C[C@@H]1CC=CC(=O)/C1=C(O)/C=C/c1ccccc1`, the growth was -83.3% (active).
In the case of `COc1ccc(/C=C(\C#N)c2ccccc2)cc1`, the growth is reported as 97.3%.
In the case of `S=C1SCN(Cc2ccccc2)CN1Cc1ccco1`, the growth is reported as 107%.
With `O=C(Nc1cccc(-n2cc(-c3ccncc3)c(-c3ccc(O)c(Cl)c3)n2)c1)Nc1ccc(Cl)c(C(F)(F)F)c1` the growth was 10.7%.
In the case of `COc1ccc(C(=O)C(C)Br)cc1OC` (stereo not given), the growth is reported as 80.3%.
